Among all 39,000 compounds or so, about 1,500 (3.8%) were called active. The sample holds actives, similar compounds and a random draw of the others, so the mix is not that of the screen.
system: HSkMC (human skeletal muscle cells); assay: cytotoxicity call (relative viability < 0.9); details: 10 µM

Compound	cytotoxicity call
COc1ccc(CN(C)C[C@H]2Oc3ccc(NS(C)(=O)=O)cc3C(=O)N([C@@H](C)CO)C[C@@H]2C)cc1	inactive
C[C@@H]1CN([C@@H](C)CO)C(=O)c2cc(NC(=O)C3CC3)ccc2O[C@@H]1CN(C)S(=O)(=O)c1ccc(F)cc1	inactive
CCc1c(Cl)c(O)c(Cl)c(O)c1C(=O)O[C@H]1[C@H](O)[C@H](OC)[C@H](OC/C2=C\C=C\C[C@H](O)/C(C)=C/[C@H](CC)[C@@H](O[C@@H]3OC(C)(C)[C@@H](OC(=O)C(C)C)[C@H](O)[C@@H]3O)/C(C)=C/C(C)=C/C[C@@H]([C@@H](C)O)OC2=O)O[C@@H]1C	active
C[C@@H]1CN([C@H](C)CO)C(=O)Cc2cc(NC(=O)Nc3ccccc3)ccc2O[C@H]1CN(C)Cc1ccc(Cl)c(Cl)c1	active
COCC#Cc1ccc2c(c1)O[C@@H](CN(C)C(=O)COC)[C@@H](C)CN([C@H](C)CO)S2(=O)=O	inactive
COc1ccc(S(=O)(=O)N(C)C[C@@H]2Oc3ccc(NC(=O)c4ccncc4)cc3CC(=O)N([C@@H](C)CO)C[C@H]2C)cc1	inactive
COc1cccc(S(=O)(=O)N(C)C[C@@H]2OCc3cnnn3CCCC(=O)N([C@H](C)CO)C[C@@H]2C)c1	inactive
CC(CCC(=O)NCC(=O)O)C1CCC2C3C(O)CC4CC(O)CCC4(C)C3CC(O)C12C (configuration not stated)	inactive
Cc1noc(C)c1S(=O)(=O)N(C)C[C@@H]1Oc2ccc(NC(=O)Nc3ccccc3)cc2CC(=O)N([C@@H](C)CO)C[C@@H]1C	inactive
C[C@H]1Cc2c(N)nn(C)c2NC1=O	inactive
C[C@@H]1CN([C@@H](C)CO)C(=O)c2cc(NS(C)(=O)=O)ccc2O[C@@H]1CN(C)S(=O)(=O)c1ccc(Cl)cc1	inactive
COc1ccc(CN(C)C[C@@H]2Oc3ccc(NC(=O)Nc4ccc(C(F)(F)F)cc4)cc3CC(=O)N([C@H](C)CO)C[C@@H]2C)cc1	active
COc1ccc(NC(=O)Nc2ccc3c(c2)C(=O)N([C@@H](C)CO)C[C@@H](C)[C@H](CN(C)C(=O)Nc2cccc4ccccc24)O3)cc1	inactive
CO[C@H]1O[C@H](CO)[C@@H](OC(=O)Nc2cccc(F)c2)[C@@H]2OC(=O)[C@H](Cc3cccc(Br)c3)C/C=C/C[C@@H](Cc3cccc(Br)c3)C(=O)O[C@@H]12	inactive
CC(C)NC(=O)N(C)C[C@@H]1OCCCC[C@H](C)Oc2ccc(NC(=O)Nc3ccc(F)cc3)cc2C(=O)N([C@H](C)CO)C[C@@H]1C	inactive
C[C@H](CO)N1C[C@H](C)[C@@H](CN(C)CC2CCCCC2)OCCCC[C@H](C)Oc2ccc(NC(=O)CCCCCC(=O)Nc3ccccc3N)cc2C1=O	inactive
C[C@@H]1CN([C@H](C)CO)C(=O)Cc2cc(NC(=O)Nc3ccc(F)cc3)ccc2O[C@H]1CN(C)Cc1ccc(Oc2ccccc2)cc1	active
Cc1noc(C)c1NC(=O)N(C)C[C@H]1Oc2ccc(NS(=O)(=O)c3c(C)noc3C)cc2C(=O)N([C@@H](C)CO)C[C@@H]1C	inactive
Nc1ccc2cc3ccc(N)cc3nc2c1.O=S(=O)(O)O	active

Compound	cytotoxicity call
COc1ccc(NC(=O)Nc2cccc3c2O[C@H](CN(C)C(=O)Nc2ccc(C(F)(F)F)cc2)[C@@H](C)CN([C@@H](C)CO)C3=O)cc1	inactive
C[C@@H]1CN([C@@H](C)CO)C(=O)c2cc(NS(=O)(=O)c3ccc(Cl)cc3)ccc2O[C@@H]1CN(C)Cc1ccc(Cl)c(Cl)c1	active
C=CCC[C@@H](Cc1ccc(F)cc1)C(=O)OC[C@@H]1CCCN1C(=O)[C@@H](CC=C)CC(=O)N(CCO)Cc1ccccc1	inactive
CC1=CC(=O)c2ccccc2C1=O	inactive
C[C@@H]1CN([C@H](C)CO)C(=O)c2cc(NC(=O)Nc3ccc(C(F)(F)F)cc3)ccc2O[C@@H](C)CCCCO[C@@H]1CN(C)S(=O)(=O)c1cccs1	inactive
N#C[C@H]1N[C@@H](CO)[C@@H]1c1ccccc1	inactive
Brc1ccc2nc(N3CCCN(Cc4ccccc4)CC3)nc(NC3CCN(Cc4ccccc4)CC3)c2c1	active
C[C@@H]1CN([C@@H](C)CO)C(=O)c2cc(NC(=O)Cc3ccccc3)ccc2O[C@@H](C)CCCCO[C@H]1CN(C)Cc1ccc(C(F)(F)F)cc1	inactive
C[C@@H]1CN([C@H](C)CO)C(=O)c2cccc(NC(=O)Nc3ccc(F)cc3)c2O[C@@H]1CN(C)Cc1ccc(Cl)c(Cl)c1	inactive
COc1ccc(NC(=O)Nc2ccc3c(c2)C(=O)N([C@@H](C)CO)C[C@H](C)[C@H](CN(C)C(=O)NC2CCCCC2)OCCCC[C@H](C)O3)cc1	inactive
O=C(C[C@H]1C[C@H]2c3cc(NC(=O)Nc4ccccc4F)ccc3O[C@H]2[C@@H](CO)O1)NCc1ccc(Oc2ccccc2)cc1	active
COc1ccc(CN(C)C[C@@H]2OCCCC[C@@H](C)Oc3ccc(NC(=O)Nc4ccc(C(F)(F)F)cc4)cc3C(=O)N([C@@H](C)CO)C[C@@H]2C)cc1	active
COc1ccc(CN(C)C[C@@H]2OCCCC[C@@H](C)Oc3ccc(NC(=O)Nc4ccc(C(F)(F)F)cc4)cc3C(=O)N([C@H](C)CO)C[C@@H]2C)cc1	active
CC(=O)OC1CC(O)C(C)(C)C2CC(OC(C)=O)C3(C)C(CCC4(C)C(c5ccoc5)OC(=O)C5OC543)C12C (configuration not stated)	inactive
COc1cc(C(=O)OCCN2CCN(CCOC(=O)c3cc(OC)c(OC)c(OC)c3)CC2)cc(OC)c1OC	inactive
C=C(C)C1CCC2(C(=O)O)CCC3(C)C(CCC4C5(C)CCC(O)C(C)(C)C5CCC43C)C12 (configuration not stated)	inactive
Cc1ccc(S(=O)(=O)C[C@H](C)N2CCOCC2)c(S(=O)(=O)C[C@@H](C)N2CCOCC2)c1	inactive
CC(=O)OC1CC(C)(C)C(=C=C/C(C)=C/C=C/C(C)=C/C=C/C=C(C)/C=C/C=C(\C)C(=O)CC23OC2(C)CC(O)CC3(C)C)C(C)(O)C1 (configuration not stated)	inactive
COCC(=O)Nc1ccc2c(c1)C(=O)N(C)[C@@H]1CC[C@@H](CC(=O)NCc3ccc(OC)cc3)O[C@@H]1CO2	inactive
